Experiment [1] deals with Retinoic acid receptor RXR-alpha (Homo sapiens) (UniProt P19793). In words: qHTS assay to identify small molecule agonists of the RXR signaling pathway (AID 1159527; calls by dose curve; further: nearly all actives have a fitted effect of over 35% in size; further: potency means the concentration at half of the fitted maximal effect). Summed up: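 Cells plated at 2,000/well, rested 5 hr at 37 C, pin-dosed with DMSO compound solutions, incubated 16 hr, then loaded with B/G FRET substrate for 2 hr at RT before dual-emission fluorescence reading.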
Sequence of Retinoic acid receptor RXR-alpha (Homo sapiens) (P19793 whole entry, looked up): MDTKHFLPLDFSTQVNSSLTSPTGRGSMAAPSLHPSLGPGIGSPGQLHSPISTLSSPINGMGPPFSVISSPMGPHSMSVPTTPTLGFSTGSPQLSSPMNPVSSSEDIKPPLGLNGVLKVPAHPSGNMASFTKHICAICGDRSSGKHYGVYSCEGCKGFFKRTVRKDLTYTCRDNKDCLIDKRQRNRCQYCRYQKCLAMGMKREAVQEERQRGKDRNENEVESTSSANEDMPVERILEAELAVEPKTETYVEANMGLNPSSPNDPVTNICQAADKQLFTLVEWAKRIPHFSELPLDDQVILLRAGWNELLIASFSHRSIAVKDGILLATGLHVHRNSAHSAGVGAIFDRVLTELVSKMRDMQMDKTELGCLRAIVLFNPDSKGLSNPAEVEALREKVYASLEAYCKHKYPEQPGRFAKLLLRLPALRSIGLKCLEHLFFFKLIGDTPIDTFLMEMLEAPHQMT

Experiment [2] is described as follows: qHTS assay to identify small molecule agonists of the RXR signaling pathway - cell viability counter screen (AID 1159529).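 Further: HEK 293T cells carrying an RXR-alpha UAS beta-lactamase reporter; series mostly up to about 77 µM; nearly all actives have a fitted effect of over 50% in size.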 Summed up:
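Steps: seed RXR-alpha-UAS-bla HEK 293T cells in assay medium containing 2% charcoal-stripped FBS; incubate 5 hr; add compounds in DMSO; incubate 16 hr at 37 C; after the bla read, add CellTiter-Glo and read luminescence at 30 min.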

The nature of experiment [3]: qHTS assay to identify small molecule antagonists of the retinoid acid receptor (RAR) signaling pathway - cell viability counter screen (AID 1159551). Further: nearly all actives have a fitted effect of over 35% in size. Further: potency means the concentration at half of the fitted maximal effect. Summed up:
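Following overnight attachment, C3RL4 reporter cells received DMSO-dissolved compounds and then retinol (1 uM final). Six hours later at 37 C, ATP content was measured by CellTiter-Glo luminescence.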

The nature of experiment [4]: qHTS assay to identify small molecule antagonists of the retinoic acid receptor (RAR) signaling pathway (AID 1159552; further: nearly all actives have a fitted effect of over 50% in size; further: potency means the concentration at half of the fitted maximal effect). Summed up:
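Retinol at 1 uM final stimulated RARE-luciferase expression in C3RL4 cells exposed to test compounds for 6 hr at 37 C. Reduced luminescence, read 30 min after detection reagent, indicated pathway antagonism.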

Experiment [5] in a line: qHTS assay to identify small molecule agonists of the retinoic acid receptor (RAR) signaling pathway (AID 1159553). Further: potency means the concentration at half of the fitted maximal effect. Summed up:
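Cell line C3RL4, RARE luciferase reporter. Treatment: compounds in DMSO, 6 hr, 37 C, 5% CO2, after overnight plating. Detection: luminescence, 30 min RT after reagent.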

Experiment [6] is described as follows: qHTS assay to identify small molecule antagonists of the estrogen related receptor (ERR) signaling pathway - cell viability counter screen (AID 1224818). Further: series mostly up to about 46 µM. Put shortly: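 Here, ERR cells are plated at 2,000 cells per well, allowed 6 h to attach, and treated with compounds in DMSO for 17.5 h at 37 C. CellTiter-Fluor is then added and fluorescence read after 30 min.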

Experiment [7] is described as follows: qHTS assay to identify small molecule antagonists of the estrogen related receptor signaling pathway with the pleiotropic PPARgamma coactivator (PGC) cell viability counter screen (AID 1224822; further: series mostly up to about 46 µM). Put shortly: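 qHTS format, DMSO compound stocks pin-transferred onto PGC/ERR cells 6 h after plating; 17.5 h exposure at 37 C, then CellTiter-Fluor fluorescence.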

The record followed here is PubChem BioAssay (Tox21).

Results filed as inconclusive are left out. Unmarked numbers belong to inactive results. Activity calls are given as the source filed them. Unless noted, the call rests on the fitted dose curve; in most records, active means well fitted curve in the direction sought with a large enough effect in the repeat runs; inconclusive means weak or mixed curves; inactive means no such curve, though single readings can be large; an effect the other way counts as inactive or inconclusive.
On the % scale 0 is the no-effect control and ±100 the full control effect.

In the case of `Cc1ccc(NC(=O)N(C)C)cc1NC(=O)N(C)C`, the Potency result in experiment [1], in experiment [2], in experiment [3], in experiment [4] and in experiment [5] was “inactive” throughout.

Turning to `COC(=O)CC(C(C)=O)C(=O)OC` (configuration not stated), the Potency result in experiment [1], in experiment [2], in experiment [3], in experiment [4] and in experiment [5] was “inactive” in each case.

For the compound `O=C(O)CO`, the Potency result in experiment [1], in experiment [3] and in experiment [4] was “inactive” each time.

Take `O=C(O)CN1C(=O)c2cccc3cccc(c23)C1=O`: the Potency entry in experiment [1] and in experiment [3] was “inactive” each time.

With `FC(F)(F)C(F)(F)C(F)(F)C(F)(F)CCI`, the Potency result in experiment [1], in experiment [2], in experiment [3], in experiment [4] and in experiment [5] was “inactive” each time.

Consider `NC(=O)CCCCC(N)=O`, for which the Potency entry in experiment [1] and in experiment [3] was “inactive” in each case.

In the case of `CC(=O)C(=O)CC(C)C`, the Potency result in experiment [1] and in experiment [3] was “inactive” in each case.

In the case of `CCNc1nc(N)nc(Cl)n1`, the Potency in experiment [1] was 5.49 µM (active); in experiment [4], 21.7 µM (active). Besides, in experiment [3], the Potency result is “inactive”.

Consider `c1ccc(CNc2ncnc3c2ncn3C2CCCCO2)cc1` (configuration not stated), for which the Potency entry in experiment [1], in experiment [3] and in experiment [4] was “inactive” each time. The Potency in experiment [5] is 4.33 µM (active).

With `O=S(=O)(O)CO`, the Potency result in experiment [1], in experiment [2], in experiment [3] and in experiment [5] was “inactive” in each case.

Consider `Nc1nc2ccc(OC(F)(F)F)cc2s1`, for which the Potency result in experiment [1], in experiment [2], in experiment [3] and in experiment [4] was “inactive” each time. Besides, the Potency in experiment [5] is 9.44 µM (active). Besides, the result in experiment [6] and in experiment [7] was inactive.

Consider `CCCCCCCCCCCCCCCCCC(=O)OCC(CC)CCCC` (configuration not stated), for which the Potency result in experiment [1], in experiment [2], in experiment [3], in experiment [4] and in experiment [5] was “inactive” each time.

Take `C[C@H](CS)C(=O)N1CCC[C@H]1C(=O)O`: the Potency entry in experiment [1], in experiment [2] and in experiment [3] was “inactive” throughout. Moreover, the result in experiment [6] and in experiment [7] was inactive.

As to `[Cl][Nd]([Cl])[Cl]`, the Potency result in experiment [1], in experiment [2], in experiment [3] and in experiment [5] was “inactive” throughout.

Turning to `COc1cc(S(=O)(=O)Nc2ccccc2)c(OC)cc1N`, the Potency entry in experiment [1], in experiment [3], in experiment [4] and in experiment [5] was “inactive” throughout.

On to `CCOC(=O)c1c(N)sc2c1CCN(Cc1ccccc1)C2`, for which the Potency entry in experiment [1], in experiment [2], in experiment [3], in experiment [4] and in experiment [5] was “inactive” each time.

Regarding `O=C(NC(Cc1cc(=O)[nH]c2ccccc12)C(=O)O)c1ccc(Cl)cc1` (configuration not stated), the Potency entry in experiment [1], in experiment [3] and in experiment [4] was “inactive” each time.

With `CCCCCCCC(=O)OCCCCCC`, the Potency entry in experiment [1], in experiment [2], in experiment [3], in experiment [4] and in experiment [5] was “inactive” in each case.

Regarding `CC(O)Cn1cnc2c1c(=O)n(C)c(=O)n2C` (configuration not stated), the Potency result in experiment [1], in experiment [2], in experiment [3] and in experiment [5] was “inactive” in each case.

As for `Cc1ccc(Nc2c(F)cccc2Cl)c(CC(=O)O)c1`, the Potency entry in experiment [1] and in experiment [3] was “inactive” throughout.

Take `CCC(CO)(CO)[N+](=O)[O-]`: the Potency result in experiment [1], in experiment [2], in experiment [3], in experiment [4] and in experiment [5] was “inactive” throughout.

As to `CNCc1ccc(NC(=O)c2c[nH]c3c2C(=O)CCC3)cc1`, the Potency result in experiment [1], in experiment [3] and in experiment [4] was “inactive” in each case.

Turning to `CCCCCCC(O)CCOC(C)=O` (configuration not stated), the Potency entry in experiment [1] and in experiment [3] was “inactive” in each case.

Take `CC(=O)C(C)=O`: the Potency result in experiment [1], in experiment [2] and in experiment [3] was “inactive” in each case. The compound was classed as inactive in experiment [6] and in experiment [7].

`C1CCCCC1`: the Potency result in experiment [1], in experiment [2], in experiment [3], in experiment [4] and in experiment [5] was “inactive” in each case.

Turning to `CCC(Cl)CC(Cl)C(Cl)C(Cl)C(Cl)C(C)Cl` (configuration not stated), in experiment [1], the activation was -0.0074% [at 15.8 µM]. For the same compound, in experiment [3], the activity change, negative = cytotoxicity is 0.117% [at 19 µM]. For the same compound, in experiment [4], the activity, negative = inhibition was 84.9% [at 19 µM].

As to `CCCCCCCCCCCCCCN(C)C`, in experiment [1], the activation was 7.58% [at 15.8 µM]. Moreover, the activity change, negative = cytotoxicity in experiment [2] is 0.892% [at 15.8 µM]; in experiment [3], 0.962% [at 19 µM]. In addition, the activity, negative = inhibition in experiment [4] was -4.35% [at 19 µM]. The Potency result in experiment [5] was “inactive”.

Consider `Cc1cc(CCCOc2c(C)cc(-c3noc(C(F)(F)F)n3)cc2C)on1`, for which the Potency entry in experiment [1], in experiment [2], in experiment [4] and in experiment [5] was “inactive” in each case.

`CCOC(=O)c1ccc(NC(=O)CN2CCCCC2)cc1`: the Potency result in experiment [1], in experiment [2], in experiment [3] and in experiment [4] was “inactive” in each case. Besides, the Potency in experiment [5] is 21.1 µM (active).

With `Cc1ccc(N(CC2=NCCN2)c2cccc(O)c2)cc1`, the Potency entry in experiment [1], in experiment [2], in experiment [3] and in experiment [4] was “inactive” each time. Also, the result in experiment [6] and in experiment [7] was inactive.

On to `N[C@@H](Cc1cc(I)c(O)c(I)c1)C(=O)O`, for which the Potency entry in experiment [1], in experiment [2], in experiment [3] and in experiment [5] was “inactive” in each case.

With `CC(C)(C)S`, the Potency entry in experiment [1], in experiment [2], in experiment [3], in experiment [4] and in experiment [5] was “inactive” each time.

Regarding `NC(=O)c1ccccc1[N+](=O)[O-]`, the Potency entry in experiment [1], in experiment [2], in experiment [3], in experiment [4] and in experiment [5] was “inactive” in each case.

In the case of `CCN(CC)c1ccc(C(=C2C=CC(=[N+](CC)CC)C=C2)c2ccc(S(=O)(=O)O)cc2S(=O)(=O)[O-])cc1`, the Potency result in experiment [1] was “inactive”. In addition, the values for the Potency in experiment [3] and in experiment [4] were 15.4 µM (active) and 24.3 µM (active), respectively.

Turning to `CCN(CC)CCOC(=O)C(c1ccccc1)c1ccccc1`, the Potency entry in experiment [1], in experiment [3], in experiment [4] and in experiment [5] was “inactive” throughout.

Take `CCN(CC)C(=O)N1CCN(C)CC1`: the Potency result in experiment [1], in experiment [2], in experiment [3], in experiment [4] and in experiment [5] was “inactive” in each case.

For `CCCOC(=O)c1c(Cl)c(Cl)c(Cl)c(Cl)c1C(=O)OCCC`, the Potency result in experiment [1], in experiment [3], in experiment [4] and in experiment [5] was “inactive” throughout.

For the compound `C/C(C=O)=C\c1ccccc1`, the Potency result in experiment [1], in experiment [2], in experiment [3] and in experiment [5] was “inactive” in each case.

With `CCN(Cc1cccc(S(=O)(=O)O)c1)c1ccc(C(=C2C=CC(=[N+](CC)Cc3cccc(S(=O)(=O)O)c3)C=C2)c2ccc(O)cc2S(=O)(=O)[O-])cc1`, the Potency entry in experiment [1] is “inactive”. The Potency in experiment [3] is 14.8 µM (active); in experiment [4], 9.32 µM (active).

As to `CC1CCCO1` (configuration not stated), the Potency result in experiment [1] and in experiment [3] was “inactive” each time.

Turning to `O=P(O)(O)Oc1ccccc1`, the Potency entry in experiment [2], in experiment [3] and in experiment [4] was “inactive” in each case.

On to `C=Cc1ccc(OC(C)=O)cc1`, for which the Potency entry in experiment [1], in experiment [3], in experiment [4] and in experiment [5] was “inactive” each time.

As for `CCCCCCCC/C=C/C(=O)O`, the Potency entry in experiment [2] and in experiment [3] was “inactive” in each case.

Take `Cc1c(C2(c3cc(Br)c(O)c(Br)c3C)OS(=O)(=O)c3ccccc32)cc(Br)c(O)c1Br`: in experiment [2], the Potency entry was “inactive”. In addition, the Potency in experiment [3] was 7.47 µM (active); in experiment [4], 13.3 µM (active).

For `O=C(C(=O)c1ccco1)c1ccco1`, the Potency result in experiment [2] and in experiment [3] was “inactive” each time.

With `COc1cc(C(C)=O)ccc1OCCCN1CCC(c2noc3cc(F)ccc23)CC1`, the Potency entry in experiment [2] and in experiment [3] was “inactive” throughout.
